aSyn 5UTR act: Activators working through SNCA 5'UTR binding (MLPCN) | hit rate 7.1% among 300,000 | AID 1814 | activity score, % (tested at 7.5 µM), hits read low | alpha-synuclein 5'UTR reporter, activators screen; in the data active = activity score below about -60%
* marks the source's active call; other numbers are inactive results. A selection follows.

SMILES	aSyn 5UTR act
Cc1ccccc1Cn1c(O)c(N=NC(=S)Nc2ccccc2F)c2ccccc21	73
C/C(N)=C(/C#N)C(=O)CSc1nc2ccccc2[nH]1	-115*
O=C(Nc1ccc(Cl)cc1)Nc1ccc(-c2cnco2)cc1	-85*
CCOC(=O)c1c(C)[nH]c2c1cc(O)c1ccccc12	-189*
O=C(Cc1cccs1)N/N=C/C=C/c1ccccc1[N+](=O)[O-]	-99*
Oc1ccccc1-c1nnc(-c2ccc(C(F)(F)F)cc2)o1	-126*
O=C(/C=C/c1ccco1)Nc1cccc(NC(=O)/C=C/c2ccco2)n1	-193*
CC(/C=N/Nc1ccc2nncn2n1)=C\c1ccccc1	-72*
COc1cc(NC(=O)c2csc3c2CCCC3)ncn1	-153*
COc1ccc(/C=C/C(=O)Nc2ccccc2C(=O)N2CCCC2)cc1	-86*
Cc1cc(C)nc(NC(=O)Nc2ccc(F)cc2F)n1	-112*
CCCCOc1ccc(-c2ncc(Cl)cn2)cc1	-89*
Cc1ccc(S(=O)(=O)c2nc(S(C)(=O)=O)sc2N2CCCCCC2)cc1	-113*
COc1ccc(C2=NN(C(=O)CN3CCOCC3)C(c3nc4ccccc4[nH]3)C2)cc1 (configuration not stated)	-72*
CCN(C(=O)c1cccs1)c1nnc(-c2ccncc2)s1	-76*
COc1ccc2cc(-c3[nH]ncc3CN3CCCCO3)ccc2c1	-106*
O=C1OC(c2ccccc2)=C/C1=C/N1CCCCC1	-185*
N#Cc1ccc(NC(=O)Nc2ccc(Oc3ccc(NC(=O)Nc4ccc(C#N)cc4)cc3)cc2)cc1	74
Cc1cccc(-n2ncc3c(N4CCCc5ccccc54)ncnc32)c1	-123*
CN(C)CCCNc1oc(/C=C/c2ccccc2)nc1C#N	-88*
Nc1nc(CCOc2ccc(F)cc2)cs1	-112*
COc1cccc(-c2nc(CS(=O)(=O)c3ccccc3)no2)c1	-126*
CC1(C)CC(=O)C=C(c2ccc3[nH]ccc3c2)C1	-65*
Brc1ccc(-c2csc(-c3ccncc3)n2)cc1	-195*
CCOC(=O)c1ccc(Nc2ncccc2[N+](=O)[O-])cc1	-218*
SMILES	aSyn 5UTR act
COc1ccc(NC(=O)c2cccs2)cc1	-149*
COc1ccccc1/C=C/C=N/Nc1cccc(C(=O)O)c1	-119*
CN1CCN(c2ccc([N+](=O)[O-])cc2C(=O)c2ccc(Br)cc2)CC1	67
CCn1cnc2cc(NC(=O)c3ccc(C)cc3)ccc21	-106*
COc1ccc(-c2csc(NC(=S)NC(=O)/C=C/c3ccco3)n2)cc1OC	63
COC(=O)CNc1c(-c2ccccc2)nc2ccc(Br)cn12	-69*
COc1ccc(C(=O)N/N=C(/C)c2cccc(NC(=O)c3ccccc3F)c2)cc1	-79*
Cc1cc(C)n(-c2ccc3cccc(NS(C)(=O)=O)c3n2)n1	90
CC(C)c1ccc(/C=N/NC(=O)c2c(Cl)cnn2C)cc1	-142*
COc1ccc(-c2cn3c(C)c(C(=O)Nc4cccc(C)n4)sc3n2)cc1	-97*
Cc1cc(CNC(=O)Nc2ccc3c(c2)OCO3)nn1C	-80*
O=C(CSCc1cccc(F)c1)N1CCN(c2ccccc2)CC1	-199*
O=C(Oc1ccc(-c2cnc3ccccc3n2)cc1)c1cccc([N+](=O)[O-])c1	-183*
CCCNC(=O)Cn1nc([N+](=O)[O-])c([N+](=O)[O-])c1C	-77*
O=c1oc2ccc(Cl)cc2nc1/C=C(\O)c1cccs1	-108*
CNc1nc(-c2ccccc2)[n+](-c2ccc(C)cc2)s1	-116*
NC(=O)c1sc2nc(-c3ccco3)ccc2c1N	-62*
Cc1ccc(-c2ocnc2C(=O)Nc2nc(C)cs2)cc1	-91*
COc1cccc2sc(N(CCCN(C)C)C(=O)c3ccc(S(=O)(=O)N4CCc5ccccc5C4)cc3)nc12	94
CCCCSc1ncc(C(=O)OCC)c(N)n1	-140*
CC(=O)c1cccc(NC(=O)c2ccc(Br)o2)c1	-71*
N#C/C(=C\Nc1ccc2c(c1)OCCO2)c1nc2ccccc2[nH]1	-65*
O=C(COc1ccccc1)Nc1ccc2c(c1)nc1n2CCOC1	-85*
Cc1ccc(CNc2ccc3c(c2)ncn3C(C)(C)C)cc1	-97*
Cc1ccc(C(=O)NCCc2cccs2)cc1	73
SMILES	aSyn 5UTR act
COc1ccc(NC(=O)c2cc(CN3C(=O)c4ccccc4C3=O)ccc2OC)cn1	-86*
CCOc1ccc2nc(N3C(=O)/C(=C/c4ccc(Cl)cc4)NC3=S)sc2c1	-73*
COc1ccccc1C(=O)NN=C1CCN(Cc2ccccc2)CC1	-73*
CN(CC(=O)Nc1ccccc1Br)C(=O)c1cc2c(s1)CCCCC2	-121*
Nc1ccn([C@@H]2O[C@H](CO)[C@@H](O)C2O)c(=O)n1 (some centres not stated)	72
CC(=O)COc1ccc2c(C)c(C)c(=O)oc2c1	-118*
Cn1c(NC(=O)c2ccc(F)cc2)nc2ccccc21	-103*
CCOc1ncccc1C(=O)OCC(=O)c1cc(C)n(Cc2ccco2)c1C	-115*
Cc1nnc(N/N=C\c2ccc(-c3ccccc3[N+](=O)[O-])o2)n1N	-75*
O=C(O)c1ccc(N=Nc2c(O)[nH]c3cc(Cl)ccc23)cc1	-294*
COc1ccc(/C=C/C(=O)Nc2cccc(S(=O)(=O)NC3=NCCCCC3)c2)cc1	-67*
COc1ccc(C2CC(c3ccccc3)=NN2C(=O)c2cccs2)cc1 (configuration not stated)	-92*
CCc1ccc(NC(=O)c2nc(S(=O)(=O)Cc3ccccc3)ncc2Cl)cc1	91
Cc1ccc(SCc2ccc(C(=O)Nc3nccs3)o2)cc1	-79*
CC1(C(=O)OCc2cc(=O)n3cc(Br)ccc3n2)CC1(Cl)Cl (configuration not stated)	-140*
COc1cc(C(=O)Nc2cc(-c3nc4cc(C)ccc4o3)ccc2C)cc(OC)c1OC	-129*
CC(C)c1ccc(NC(=O)CSc2ncccc2C(=O)Oc2cccc([N+](=O)[O-])c2)cc1	-115*
Cn1c(SCC(=O)Nc2ccccc2F)nnc1-c1cccs1	-78*
CCCOc1ccc(/C=C/c2c([N+](=O)[O-])c(=O)n(C)c(=O)n2C)cc1	-130*
Oc1ccccc1C1=Nc2ncnn2C(c2ccccc2)C1 (configuration not stated)	-68*
O=S(=O)(Nc1cccc(-c2ccc(N3CCCCCC3)nn2)c1)c1ccc(C(F)(F)F)cc1	-88*
Cc1nn(-c2ccc(Cl)nn2)c(=O)c2ccccc12	-89*
N#Cc1c(-c2ccc(Cl)cc2)ccn2nc(C3CCCCC3)nc12	-164*
COc1ccc(-c2nn(-c3ccccc3)cc2/C=N/N2C(=O)CSC2=S)cc1	-83*
Cc1ccc(Nc2nc(N)nc(CSc3ncccn3)n2)cc1	-132*
SMILES	aSyn 5UTR act
O=C(NCCc1ccccc1)c1cccc(Br)c1	-131*
Clc1ccccc1OCc1nc(-c2ccc(Br)o2)no1	-83*
CCn1c(SCC(=O)c2ccccc2)nnc1-c1cnccn1	-78*
O=C1NC(c2ccccc2Cl)=N/C1=C/c1ccco1	-142*
O=C(Cc1ccccc1)Nc1nnc(-c2cccs2)s1	-142*
CCOC(=O)c1ccc(-c2nnc(-c3ccc(Cl)cc3Cl)o2)cc1	-207*
COc1cccc(N2C(N)=NC(N)=NC2(C)C)c1	96
CN(C)c1ccc(N=Cc2nc(-c3ccccc3)oc2OC(=O)c2cccc(Br)c2)cc1	-166*
COc1ccc(N2C(=O)CC(Sc3nc(C)cc(C)c3C#N)C2=O)cc1 (configuration not stated)	-87*
CCc1nnc(NC(=O)Nc2ccccc2OC)s1	-70*
CN(C(=O)c1ccncc1)c1nnc(-c2ccccn2)s1	-66*

From PubChem
